Screens as filed in PubChem BioAssay.
Sampled rows, rich in hits. Any-hit rate of the full collection: about 2.4%.
HTT prom inh = HTT promoter inhibition. HEK293 HTT promoter firefly luciferase reporter, 24 h. Potency, µM (titrated, usually from 57.5 µM), without a hit: at the top dose activity change, negative = inhibition, usual class: inhibitors. hit rate 0.93% among 48,000; further: nearly all actives have a fitted effect of over 50% in size
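Firefly luciferase readout (Dual-Glo, 10 min RT) after 24 h, 37 °C compound exposure (final up to 57.5 uM) of HEK293 reporter cells cultured 24 h beforehand; PTC124 at 50 uM final as control inhibitor; activity scaled vehicle 0%, zero RLU -100%.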
HTT-AS act = HTT-AS promoter activation; hit rate 0.24% among 48,000; AID 1508624; Potency, µM (series often up to 57.5 µM), for inactives: top-dose activity change, positive = activation, most hits filed as activators; HEK293 HTT-AS promoter firefly luciferase reporter, 24 h; response scale: percent change from vehicle, -100% = no light; further: nearly all actives have a fitted effect of over 55% in size
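HEK293 Fluc reporter, 2,500 cells/well, 24 h pre-culture; cpds up to 57.5 uM final, 24 h 37 degrees C; Dual-Glo, 10 min RT; normalized vehicle = 0%, zero RLU = -100%.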
NTMT1 inhibitor = NTMT1 methyltransferase inhibition; NTMT1 MTase-Glo SAH luminescence, purified enzyme; Potency, µM (series often up to 114 µM), for inactives: top-dose activity change, negative = inhibition, actives largely listed as inhibitors; hit rate 2.5% among 59,000;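 further: plate controls were DMSO vehicle for no effect and no enzyme for full effect; nearly all actives have a fitted effect of over 65% in size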
Target sequence (Q9BV86 whole entry, looked up): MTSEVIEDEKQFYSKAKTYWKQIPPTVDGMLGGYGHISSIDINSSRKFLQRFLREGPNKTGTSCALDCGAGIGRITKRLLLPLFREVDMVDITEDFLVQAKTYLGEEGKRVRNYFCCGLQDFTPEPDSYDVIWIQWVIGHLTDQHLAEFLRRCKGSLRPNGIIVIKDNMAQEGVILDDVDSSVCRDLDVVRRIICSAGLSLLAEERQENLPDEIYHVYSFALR
Active calls of the source: *; ? = inconclusive; nt = no result given; ! = not active in a repeat; [ ] = remark or other dose. The call rests on the fitted dose curve; in most records, active means well fitted curve in the direction sought with a large enough effect; inconclusive means small, poorly fitted or top-dose-only effect, or another doubt; inactive means no such curve, though single readings can be large; an effect the other way counts as inactive or inconclusive. Potency means the concentration at half of the fitted maximal effect.

SMILES	HTT prom inh	HTT-AS act	NTMT1 inhibitor
CC1(C)OC(=O)CC(O)C2(C)C1CC(=O)C1(C)C2C(O)CC2(C)C(c3ccoc3)OC(=O)C3OC321 (stereo not given)	nt	nt	-11.1%[29.8 µM]
COc1ccc(CNc2ccc(S(=O)(=O)Nc3nccs3)cc2)cc1O	nt	nt	3.9%
Cc1ccc(N2C(=O)CSC23C(=O)N(Cc2ccccc2F)c2ccccc23)cc1F (stereo not given)	25.1µM*	-33.2%	-1.3%
COc1cccc2sc(NC(=O)c3ccc(S(=O)(=O)N4CCC(C)CC4)cc3)nc12	28.2µM*	-45.5%	6.7%
Cc1cn(C2OC(CO)C(O)C2F)c(=O)[nH]c1=O (stereo not given)	nt	nt	12.3%
Cc1ccc(OCCn2c(CCNC(=O)c3ccccc3[N+](=O)[O-])nc3ccccc32)cc1	nt	nt	2.3%
Cc1ccc(NC(=O)CN2C(=O)N/C(=C\c3cccn3-c3ccc(C(=O)NOCc4ccccc4)cc3)C2=O)cc1	nt	nt	17.0%
Nc1ncnc2c1ncn2[C@@H]1O[C@H](CN[S+](=O)([O-])NC(=O)c2cccc(-c3noc(-c4ccccc4F)n3)c2)[C@@H](O)[C@H]1O	nt	nt	0.891µM*
CCCCCCOc1cc2c(cc1N(C)c1ncc(C(=O)O)cn1)C(C)(C)CCC2(C)C	nt	nt	8.0%[57.5 µM]
OCc1ccc(O[C@@H]2O[C@H](CO)[C@@H](O)[C@H](O)[C@H]2O)cc1	nt	nt	12.3%[57.5 µM]
CC(C)n1c(/C=C/[C@H](O)C[C@H](O)CC(=O)O)c(-c2ccc(F)cc2)c2ccccc21	nt	nt	-3.2%
CC(CCC1(O)OC2CC3C4CC=C5CC(O[C@@H]6O[C@H](CO)[C@@H](O[C@@H]7O[C@H](CO)[C@@H](O)[C@H](O)[C@H]7O)[C@H](O)[C@H]6O[C@@H]6O[C@@H](C)[C@H](O)[C@@H](O)[C@H]6O)CCC5(C)C4CCC3(C)C2C1C)CO[C@@H]1O[C@H](CO)[C@@H](O)[C@H](O)[C@H]1O (stereo not given in full)	nt	nt	-4.8%[12.6 µM]
CC(C)c1ccc(OC(=O)c2cc(-c3ccc(Cl)cc3)on2)cc1	-15.1%	-16.7%	14.3%
COc1ccc(N2CCN(C(=O)C3CCCN(S(=O)(=O)c4ccc5c(c4)CCCN5C(C)=O)C3)CC2)cc1 (stereo not given)	?	-46.6%	-1.1%
CCOC(=O)c1ccc(NC(=O)Cn2nc3c4ccccc4n(Cc4cccc(F)c4)cc-3c2=O)cc1	-3.4%	-7.5%	79.4µM*
Cc1ccc(CNC(=O)c2ccc3nc(N4CCCCC4)sc3c2)cc1	?	-37.2%	-1.0%
NC(=O)CC[C@@H](N)C(=O)O	-5.8%	1.8%	10.7%[57.5 µM]
COc1ccc(Nc2c3c(nc4ccc(NC(=O)/C=C/c5cc(OC)c(OC)c(OC)c5)cc24)CCCC3)cc1OC	31.6µM*	-76.5%	3.2%
CC1CCc2nc3ncn(Cc4ccc(Cl)cc4)c(=O)c3cc2C1 (stereo not given)	46.9%	3.16µM*	?
COc1cc2ncnc(Nc3ccc(O)c(Br)c3)c2cc1OC	nt	nt	39.8µM*
Cc1ccc(Nc2cc(N[C@@H]3CCCC[C@@H]3N)nnc2C(N)=O)nc1C	nt	nt	-17.4%
CC(=O)Nc1sc2c(c1-c1ccc(C(N)=O)cc1)CCNC2	nt	nt	-11.5%
N#Cc1c(-c2ccccc2C(F)(F)F)nc2ccccc2c1NCc1ccc(-c2cccnc2)cc1	nt	nt	27.8%
O=C(Nc1ccc(Cl)c(S(=O)(=O)N2CCOCC2)c1)c1ccc(S(=O)(=O)N2CCCCC2)cc1	nt	nt	7.0%
CC(=O)N[C@H]1[C@H](O[C@H]2CC[C@]3(C)C4CC=C5[C@@H]6CC(C)(C)CC[C@]6(C(=O)O)[C@H](O)C[C@@]5(C)[C@]4(C)CC[C@H]3C2(C)C)O[C@H](CO)[C@@H](O)[C@@H]1O (stereo not given in full)	nt	nt	28.7%[12.6 µM]
SMILES	HTT prom inh	HTT-AS act	NTMT1 inhibitor
CCCCC(=O)N(c1ccc2oc(C)c(C(C)=O)c2c1)S(=O)(=O)c1ccc(F)cc1C	-40.8%	-28.9%	4.7%
COC(=O)CCCn1c(-c2ccc(C)cc2)c(C)n2c3c(=O)n(C)c(=O)n(C)c3nc12	4.9%	-8.4%	-14.3%
Cc1cccc(-n2c(C)cc(C(=O)C(=O)Nc3ccccc3F)c2C)c1C	8.91µM*	-20.3%	3.7%
O=C(O)[C@H]1O[C@H](Oc2cc3oc(-c4ccccc4)cc(=O)c3c(O)c2O)[C@H](O)[C@@H](O)[C@H]1O	16.7%	?	-13.3%[57.5 µM]
CC(C)c1onc(-c2c(Cl)cccc2Cl)c1COc1ccc(C=Cc2cccc(C(=O)O)c2)c(Cl)c1	23.0%	?	17.1µM*
COc1cc(CNC(=O)c2ccc3nc(CCc4ccccc4)oc3c2)cc(OC)c1OC	?	-11.4%	0.2%
COc1cc(Cl)c(C)cc1NC(=O)Cn1ncc2c([nH]c3ccccc32)c1=O	0.1%	-20.7%	-21.8%
O=C(Nc1ncc(Cc2ccc(C(F)(F)F)cc2)s1)c1ccc(-c2cccnc2)o1	nt	nt	-7.0%
CC1CCN(c2nc3ccc(C(=O)NCc4ccccc4)cc3s2)CC1	0.112µM*	-76.2%	4.7%
Cc1ccc2ncc(C(=O)Nc3cccc(C(F)(F)F)c3)c(=O)n2c1	-2.6%	-9.8%	2.1%
CSc1ncc(C(=O)Nc2ccc(F)cc2F)c(-c2ccccc2)n1	4.4%	-9.8%	9.1%
CN(C)c1ccnc2sc3c(=O)n(N4CCCCCC4)cnc3c12	nt	nt	-7.0%[57.5 µM]
O=C(O)C[C@H](O)C[C@H](O)/C=C/c1c(C2CC2)nc2ccccc2c1-c1ccc(F)cc1	nt	nt	39.8µM*!
CCOC(=O)N1CCc2c(sc(NCc3ccc(OCC)cc3)c2C(=O)Nc2ccc(OC)cc2OC)C1	10µM*	-82.0%	6.7%
COc1cc(N2CCN(C)CC2)ccc1Nc1nc(N)c(C(=O)c2c(Cl)cccc2Cl)s1	-11.5%	-6.6%	3.6%[57.5 µM]
CC(C)(C)NC(=O)c1cncn1C1CCN(c2ccc(-c3nnc(C(F)(F)F)o3)cn2)CC1	nt	nt	13.0%
CCC(=O)NC(c1cccs1)c1cc([N+](=O)[O-])c2cccnc2c1OC (stereo not given)	nt	nt	50.1µM*!
COc1ccc2c(c1)CCc1c(C(=O)Nc3c(C)nn(Cc4ccc(C)cc4)c3C)noc1-2	22.4µM*	-46.9%	-21.2%
CCOc1ccccc1CNC(=O)c1ccc2nc(N3CCC(C)CC3)sc2c1	1.78µM*	-53.6%	-1.8%
CC1CCN(C(=O)c2cc(-c3ccc(Cl)cc3)on2)CC1	74.3%	2µM*	-0.7%
Cc1c2cnn(CC(=O)N3CCCCC3)c(=O)c2c(C)n1Cc1ccc(F)cc1	-0.1%	0.2%	-1.0%
COc1cccc(CNC(=O)C2CCCN(S(=O)(=O)N(C)c3ccc(F)cc3)C2)c1OC (stereo not given)	25.1µM*	-90.5%	2.0%
COc1cc(NC(=O)CSc2nc(-c3ccc(C)cc3)nc3c2Cc2ccccc2O3)cc(OC)c1	-12.8%	-22.9%	-1.6%
COc1ccccc1N1CCN(C(CNC(=O)C(=O)NCc2ccc(F)cc2)c2cccnc2)CC1 (stereo not given)	?	-78.4%	5.2%
COc1ccc2c(c1O)OC(C)(C)c1c-2ccc2c1C(=O)N(c1ccc(C(=O)c3ccccc3)cc1)C2=O	nt	nt	23.6%
SMILES	HTT prom inh	HTT-AS act	NTMT1 inhibitor
Cc1cc(OCCCS(C)(=O)=O)cc(C)c1-c1cccc(COc2ccc3c(c2)OC[C@H]3CC(=O)O)c1	-33.6%	-27.9%	79.4µM*!
CC1CCN(c2nc3ccc(C(=O)NCCc4ccc(S(N)(=O)=O)cc4)cc3s2)CC1	0.398µM*	?	89.1µM*
CC(C)(O)C(=O)N1CCN(c2ccc(C(F)(F)F)c(C3=C(c4c[nH]c5ccccc45)C(=O)NC3=O)c2)CC1	nt	nt	11.2µM*
Cc1ccc(NC(=O)c2cnc3cc(C)ccn3c2=O)c(C)c1	58.0%	3.55µM*	-0.4%
CCC(=O)O[C@H]1C(C)(C)[C@H]([C@@H](O)C(=O)OC)[C@]2(C)C(=O)[C@@]1(O)[C@H]1O[C@]13C1CC(=O)O[C@@H](c4ccoc4)[C@]1(C)CCC32 (stereo not given in full)	nt	nt	3.7%[12.6 µM]
CCOC(=O)[C@H](CCc1ccccc1)N[C@@H](C)C(=O)N1C2CCCCC2C[C@H]1C(=O)O (stereo not given in full)	nt	nt	-19.4%[57.5 µM]
